Experimental data as given in PubChem BioAssay (EPA / NIEHS).
Calls of active or inactive are those of the source. The calls were made as follows: active = hit-call score of the fitted dose curve at least 0.9, where 1 is the maximum; inactive = score below 0.9.

Tests used:
[1] = ATG_GRE_CIS: Attagene CIS-FACTORIAL HepG2 Assay for human Glucocorticoid Response Elements (GRE) (AID 2282947); conditions: HepG2 GRE cis-reporter, Attagene multiplex mRNA; actives raise or lower the signal
Summary of the method: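 Assay uses human hepatoma HepG2 cells transfected with cis-promoter reporter units, exposed 24 h. mRNA from reporters detected by RT-PCR plus capillary electrophoresis; DMSO serves as negative control and baseline.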

[2] = ATG_ISRE_CIS: Attagene CIS-FACTORIAL HepG2 Assay for human Interferon Regulatory Factor 1 (IRF1) binding to an Interferon-Stimulated Response Element (ISRE) (AID 2282948); conditions: HepG2 ISRE cis-reporter (Attagene), mRNA transcription readout; actives raise or lower the signal
Summary of the method: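 Transiently transfected HepG2 cells carrying cis-element reporter units, dosed 24 hours. Reporter mRNA quantified by RT-PCR, fluorescent primer extension, HpaI digestion and capillary electrophoresis. Bidirectional fitting relative to DMSO.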

[3] = ATG_M_32_CIS: Attagene CIS-FACTORIAL HepG2 Assay for M32 Transcription Factor (Internal Marker) (AID 2282949); conditions: HepG2 Attagene cis-factorial M32 reporter, mRNA; actives raise or lower the signal;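 also: background control marker of the multiplexed CIS panel rather than a real target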
Summary of the method: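 Following 24 h chemical exposure of HepG2 cells transiently expressing cis-promoter reporter constructs, reporter transcript levels were determined by RT-PCR with fluorescent labelling and capillary electrophoresis, then fitted bidirectionally against DMSO.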

[4] = ATG_M_06_CIS: Attagene CIS-FACTORIAL HepG2 Assay for M06 Transcription Factor (Internal Marker) (AID 2282950); conditions: HepG2 Attagene CIS-FACTORIAL M06 internal marker reporter; actives raise or lower the signal
Summary of the method: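 Steps: transfect HepG2 with multiplexed cis-element reporter constructs; dose chemical 24 h; extract RNA with DNase treatment; reverse-transcribe, PCR-amplify, 6-FAM label, HpaI digest; separate fragments by capillary electrophoresis. Activity fitted both directions versus DMSO.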

[5] = target: Hypoxia-inducible factor 1-alpha (Homo sapiens) (UniProt Q16665); assay: ATG_HIF1a_CIS: Attagene CIS-FACTORIAL HepG2 Assay for human Hypoxia Inducible Factor 1 (HIF1A) (AID 2282951); conditions: HepG2 Attagene cis-factorial HIF1a reporter transcription; actives raise or lower the signal
Summary of the method: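 Measures endogenous transcription-factor activity through cis-regulated reporter mRNA in HepG2. Cells dosed 24 h; transcripts quantified by RT-PCR with 6-FAM-labelled products separated by capillary electrophoresis; DMSO serves as negative control.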

[6] = target: Hepatocyte nuclear factor 6 (Homo sapiens) (UniProt Q9UBC0); assay: ATG_HNF6_CIS: Attagene CIS-FACTORIAL HepG2 Assay for human Hepatocyte Nuclear Factor 6 (HNF6) (AID 2282952); conditions: HepG2 Attagene cis-factorial HNF6 reporter transcription; actives raise or lower the signal
Summary of the method: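 Multiplexed mRNA reporter assay in transfected HepG2; 24 h dosing; RT-PCR plus capillary electrophoresis fluorescence; DMSO-referenced bidirectional curve fitting.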

[7] = target: Heat shock factor protein 1 (Homo sapiens) (UniProt Q00613); assay: ATG_HSE_CIS: Attagene CIS-FACTORIAL HepG2 Assay for human Heat Shock Transcription Factor 1 (HSE) (AID 2282953); conditions: HepG2 HSE cis-reporter, Attagene RNA transcription; actives raise or lower the signal
Summary of the method: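 Cells were transfected with cis-element-driven reporter constructs, dosed for 24 h, then total RNA was reverse-transcribed and reporter cDNA amplified, FAM-labelled and digested with HpaI. Fragments were resolved by capillary electrophoresis; gain or loss was fitted against DMSO.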

[8] = target: Paired box protein Pax-6 (Homo sapiens) (UniProt P26367); assay: ATG_Pax6_CIS: Attagene CIS-FACTORIAL HepG2 Assay for human Paired Box 6 (PAX6) (AID 2282956); conditions: HepG2 CIS-FACTORIAL PAX6 reporter transcription, RNA readout; actives raise or lower the signal
Summary of the method: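 HepG2 cells transiently transfected with cis-promoter-driven multiplexed reporter units sensing endogenous transcription factor activity; 24 h chemical exposure. Reporter mRNA quantified by RT-PCR, 6-FAM labelling, HpaI digestion and capillary electrophoresis; bidirectional fit versus DMSO baseline.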

[9] = ATG_PXRE_CIS: Attagene CIS-FACTORIAL HepG2 Assay for human Pregnane X Receptor Element (PXRE) (AID 2282957); conditions: HepG2 Attagene CIS-FACTORIAL PXRE reporter, mRNA; actives raise or lower the signal
Summary of the method: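 Cells: HepG2, transiently transfected reporter units under cis promoter control. Exposure: 24 h. Detection: reporter mRNA via RT-PCR/CE fluorescence; bidirectional fitting, DMSO-referenced.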

[10] = ATG_PPRE_CIS: Attagene CIS-FACTORIAL HepG2 Assay for human Peroxisome Proliferator-activated Response Element (PPRE) (AID 2282958); conditions: HepG2 PPRE cis-element reporter, Attagene transcription factor profiling; actives raise or lower the signal
Summary of the method: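 Cells are first transfected transiently with the multiplexed reporter library, then dosed for 24 h. Total RNA is reverse-transcribed, amplified, fluorescently end-labeled and HpaI-cut before capillary electrophoresis; activity is fitted bidirectionally against DMSO controls.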

[11] = ATG_RORE_CIS: Attagene CIS-FACTORIAL HepG2 Assay for human RAR-related Orphan Receptor Element (RORE) (AID 2282959); conditions: HepG2 Attagene cis-factorial RORE reporter, mRNA; actives raise or lower the signal
Summary of the method: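 Cells were HepG2 carrying transfected cis-regulated reporter constructs, dosed for 24 hours. Total RNA was reverse-transcribed and reporter cDNA amplified, fluorescently labeled and sized by capillary electrophoresis. Activity was fitted bidirectionally relative to DMSO.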

[12] = ATG_Sox_CIS: Attagene CIS-FACTORIAL HepG2 Assay for human SRY-box transcription factor (SOX) (AID 2282960); conditions: HepG2 Attagene cis-factorial SOX reporter, mRNA; actives raise or lower the signal
Summary of the method: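 Transient MRTU transfection of HepG2; 24 h compound incubation; TriZol RNA, oligo(dT) RT, PCR, 6-FAM primer extension, HpaI cut, CE. Bidirectional fit, DMSO = baseline.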

[13] = target: Transcription factor Sp1 (Homo sapiens) (UniProt P08047); assay: ATG_Sp1_CIS: Attagene CIS-FACTORIAL HepG2 Assay for human Specificity Protein 1 (Sp1) (AID 2282961); conditions: HepG2 Sp1 cis-reporter transcription, actives raise or lower the signal
Summary of the method: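 Endogenous Sp1 activity was gauged in human liver HepG2 cells bearing transfected reporter units under a cis-regulating promoter. After 24 h dosing, reporter mRNA was quantified by RT-PCR with capillary electrophoresis, and activity fitted bidirectionally versus DMSO.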

[14] = ATG_SREBP_CIS: Attagene CIS-FACTORIAL HepG2 Assay for human Sterol Regulatory Element Binding (SREBP) (AID 2282962); conditions: HepG2 Attagene cis-factorial SREBP reporter, mRNA; actives raise or lower the signal
Summary of the method: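 HepG2 cells transiently transfected with multiplexed cis-promoter reporter units sensing endogenous transcription factors; reporter mRNA measured 24 h after dosing by RT-PCR, 6-FAM labeling, HpaI digestion and capillary electrophoresis. Bidirectional fit versus DMSO.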

[15] = target: Signal transducer and activator of transcription 3 (Homo sapiens) (UniProt P40763); assay: ATG_STAT3_CIS: Attagene CIS-FACTORIAL HepG2 Assay for human Signal Transducer and Activator of Transcription 3 (STAT3) (AID 2282963); conditions: HepG2, Attagene cis-factorial STAT3 reporter transcription; actives raise or lower the signal
Summary of the method: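 After a 24 h compound incubation, total RNA from MRTU-transfected HepG2 cells was converted to cDNA and reporter sequences PCR-amplified, labelled and profiled by capillary electrophoresis. Gain and loss of signal were referenced to DMSO.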

[16] = ATG_TCF_b_cat_CIS: Attagene CIS-FACTORIAL HepG2 Assay for human T-Cell-Factor with beta-catenin (TCF/b-cat) (AID 2282965); conditions: HepG2 TCF/beta-catenin cis-reporter transcription, actives raise or lower the signal
Summary of the method: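 Measured: reporter mRNA in HepG2 transiently transfected with cis-promoter reporter units, 24 h after chemical addition. Fitting was bidirectional, DMSO as negative control.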

[17] = ATG_MRE_CIS: Attagene CIS-FACTORIAL HepG2 Assay for human Metal Responsive Element (MRE) (AID 2282954); conditions: HepG2 MRE cis-reporter transcription, Attagene multiplex; actives raise or lower the signal
Summary of the method: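 After a 24 h chemical exposure, transiently transfected HepG2 cells yield RNA whose reporter sequences are amplified, FAM-labelled and sized by capillary electrophoresis. Curves are fitted bidirectionally relative to DMSO.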

[18] = ATG_PBREM_CIS: Attagene CIS-FACTORIAL HepG2 Assay for human Phenobarbital-responsive Enhancer Module (PBREM) (AID 2282955); conditions: HepG2 PBREM cis-reporter, Attagene multiplexed transcription; actives raise or lower the signal
Summary of the method: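 Fluorescence of labelled reporter cDNA fragments, resolved by capillary electrophoresis, gives mRNA induction in transfected HepG2 cells treated for 24 h; DMSO serves as negative control and baseline.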

[19] = ATG_TA_CIS: Attagene CIS-FACTORIAL HepG2 Assay for human TA Basal Promoter (AID 2282964); conditions: HepG2 Attagene CIS-factorial TA basal promoter reporter; actives raise or lower the signal
Summary of the method: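 Steps: transfect HepG2 with MRTUs; dose 24 h; isolate RNA, DNase-treat, reverse-transcribe; PCR and FAM-label reporter cDNA; digest with HpaI 2h at 37 C; run capillary electrophoresis. Activity fitted both directions against DMSO.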

Measured: AC50

Transcription factor Sp1 (Homo sapiens), sequence (P08047 whole entry, looked up): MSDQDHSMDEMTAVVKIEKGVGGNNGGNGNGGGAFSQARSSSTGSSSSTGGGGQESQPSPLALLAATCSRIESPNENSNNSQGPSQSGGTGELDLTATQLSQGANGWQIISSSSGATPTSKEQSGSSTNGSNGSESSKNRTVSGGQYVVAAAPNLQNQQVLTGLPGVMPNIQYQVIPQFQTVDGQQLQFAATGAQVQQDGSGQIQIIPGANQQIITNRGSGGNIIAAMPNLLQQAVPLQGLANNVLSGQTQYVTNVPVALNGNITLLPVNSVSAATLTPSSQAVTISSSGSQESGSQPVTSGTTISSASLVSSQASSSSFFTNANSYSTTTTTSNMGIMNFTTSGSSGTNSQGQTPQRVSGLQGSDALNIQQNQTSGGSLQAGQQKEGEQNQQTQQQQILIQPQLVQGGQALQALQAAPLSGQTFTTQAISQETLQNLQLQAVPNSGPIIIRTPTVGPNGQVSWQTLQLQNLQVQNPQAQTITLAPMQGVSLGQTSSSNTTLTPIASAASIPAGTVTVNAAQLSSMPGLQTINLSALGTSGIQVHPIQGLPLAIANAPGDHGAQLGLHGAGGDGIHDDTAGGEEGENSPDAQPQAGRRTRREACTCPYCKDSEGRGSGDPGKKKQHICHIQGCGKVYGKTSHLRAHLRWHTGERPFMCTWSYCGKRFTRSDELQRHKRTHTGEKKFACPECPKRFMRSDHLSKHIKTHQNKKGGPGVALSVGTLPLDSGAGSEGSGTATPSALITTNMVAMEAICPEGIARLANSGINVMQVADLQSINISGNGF
Hepatocyte nuclear factor 6 (Homo sapiens), sequence (Q9UBC0 whole entry, looked up): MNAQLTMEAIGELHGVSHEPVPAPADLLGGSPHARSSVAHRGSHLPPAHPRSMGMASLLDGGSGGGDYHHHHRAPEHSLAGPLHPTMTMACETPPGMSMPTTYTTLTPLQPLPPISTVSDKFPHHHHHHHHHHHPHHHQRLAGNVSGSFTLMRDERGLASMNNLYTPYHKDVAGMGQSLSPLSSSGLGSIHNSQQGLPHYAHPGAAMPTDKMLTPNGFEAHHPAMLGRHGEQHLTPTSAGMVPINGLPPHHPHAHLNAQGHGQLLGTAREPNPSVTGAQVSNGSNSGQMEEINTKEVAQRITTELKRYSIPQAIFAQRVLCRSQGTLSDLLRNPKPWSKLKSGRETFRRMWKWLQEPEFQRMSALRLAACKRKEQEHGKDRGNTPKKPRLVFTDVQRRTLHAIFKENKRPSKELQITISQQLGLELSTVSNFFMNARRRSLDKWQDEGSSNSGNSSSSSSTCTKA
Signal transducer and activator of transcription 3 (Homo sapiens), sequence (P40763 whole entry, looked up): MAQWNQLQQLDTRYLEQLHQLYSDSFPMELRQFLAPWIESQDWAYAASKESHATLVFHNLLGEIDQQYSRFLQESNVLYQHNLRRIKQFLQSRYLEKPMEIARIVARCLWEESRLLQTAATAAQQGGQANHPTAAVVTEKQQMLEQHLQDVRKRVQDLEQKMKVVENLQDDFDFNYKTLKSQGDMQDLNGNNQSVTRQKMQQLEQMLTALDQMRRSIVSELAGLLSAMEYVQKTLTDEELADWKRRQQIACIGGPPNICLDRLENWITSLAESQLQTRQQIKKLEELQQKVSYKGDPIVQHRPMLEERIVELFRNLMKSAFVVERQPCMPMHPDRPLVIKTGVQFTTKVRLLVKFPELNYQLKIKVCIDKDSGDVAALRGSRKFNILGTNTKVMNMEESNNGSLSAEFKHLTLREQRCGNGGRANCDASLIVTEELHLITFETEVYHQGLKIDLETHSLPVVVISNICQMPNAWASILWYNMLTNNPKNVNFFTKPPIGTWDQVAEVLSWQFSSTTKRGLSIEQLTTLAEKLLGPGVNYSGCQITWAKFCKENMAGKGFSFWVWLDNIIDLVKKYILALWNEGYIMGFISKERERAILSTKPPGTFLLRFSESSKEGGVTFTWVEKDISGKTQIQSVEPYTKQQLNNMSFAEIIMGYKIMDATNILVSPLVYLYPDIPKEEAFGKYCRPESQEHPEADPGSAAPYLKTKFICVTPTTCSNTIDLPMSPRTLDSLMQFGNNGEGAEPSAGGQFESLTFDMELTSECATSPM
Paired box protein Pax-6 (Homo sapiens), sequence (P26367 whole entry, looked up): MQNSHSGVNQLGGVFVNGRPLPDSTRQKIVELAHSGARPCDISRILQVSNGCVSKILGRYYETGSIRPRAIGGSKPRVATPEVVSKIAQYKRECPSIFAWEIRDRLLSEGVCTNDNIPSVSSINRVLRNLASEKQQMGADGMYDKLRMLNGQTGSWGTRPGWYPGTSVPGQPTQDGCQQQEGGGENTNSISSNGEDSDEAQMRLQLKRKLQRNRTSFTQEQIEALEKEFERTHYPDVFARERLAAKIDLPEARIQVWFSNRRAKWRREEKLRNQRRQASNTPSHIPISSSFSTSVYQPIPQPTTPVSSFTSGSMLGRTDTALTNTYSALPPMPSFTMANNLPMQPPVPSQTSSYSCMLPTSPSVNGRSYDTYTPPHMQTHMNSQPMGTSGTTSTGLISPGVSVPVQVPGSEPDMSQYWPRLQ
Hypoxia-inducible factor 1-alpha (Homo sapiens), sequence (Q16665 whole entry, looked up): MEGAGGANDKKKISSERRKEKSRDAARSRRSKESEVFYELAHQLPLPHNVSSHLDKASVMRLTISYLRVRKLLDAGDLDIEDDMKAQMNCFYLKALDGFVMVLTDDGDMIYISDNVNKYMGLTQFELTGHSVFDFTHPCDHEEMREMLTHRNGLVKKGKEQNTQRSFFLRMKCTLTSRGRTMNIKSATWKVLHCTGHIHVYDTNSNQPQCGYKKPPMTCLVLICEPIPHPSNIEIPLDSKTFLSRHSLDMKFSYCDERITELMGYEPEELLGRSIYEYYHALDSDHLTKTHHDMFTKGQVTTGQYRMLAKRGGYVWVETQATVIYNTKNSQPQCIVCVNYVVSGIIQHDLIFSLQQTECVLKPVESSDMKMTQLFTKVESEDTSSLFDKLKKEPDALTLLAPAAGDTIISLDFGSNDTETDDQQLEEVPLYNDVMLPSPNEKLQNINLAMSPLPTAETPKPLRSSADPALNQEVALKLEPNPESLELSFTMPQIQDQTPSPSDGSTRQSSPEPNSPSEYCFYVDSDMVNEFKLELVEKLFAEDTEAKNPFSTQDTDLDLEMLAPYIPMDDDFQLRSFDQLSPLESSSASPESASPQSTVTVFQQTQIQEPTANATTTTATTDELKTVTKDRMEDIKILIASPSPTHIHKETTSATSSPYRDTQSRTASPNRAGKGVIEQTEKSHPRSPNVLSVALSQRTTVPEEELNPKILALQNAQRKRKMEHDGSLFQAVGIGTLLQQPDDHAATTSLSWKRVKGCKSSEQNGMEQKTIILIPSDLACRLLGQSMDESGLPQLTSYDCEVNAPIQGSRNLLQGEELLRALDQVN
Heat shock factor protein 1 (Homo sapiens), sequence (Q00613 whole entry, looked up, the tested form may be a part): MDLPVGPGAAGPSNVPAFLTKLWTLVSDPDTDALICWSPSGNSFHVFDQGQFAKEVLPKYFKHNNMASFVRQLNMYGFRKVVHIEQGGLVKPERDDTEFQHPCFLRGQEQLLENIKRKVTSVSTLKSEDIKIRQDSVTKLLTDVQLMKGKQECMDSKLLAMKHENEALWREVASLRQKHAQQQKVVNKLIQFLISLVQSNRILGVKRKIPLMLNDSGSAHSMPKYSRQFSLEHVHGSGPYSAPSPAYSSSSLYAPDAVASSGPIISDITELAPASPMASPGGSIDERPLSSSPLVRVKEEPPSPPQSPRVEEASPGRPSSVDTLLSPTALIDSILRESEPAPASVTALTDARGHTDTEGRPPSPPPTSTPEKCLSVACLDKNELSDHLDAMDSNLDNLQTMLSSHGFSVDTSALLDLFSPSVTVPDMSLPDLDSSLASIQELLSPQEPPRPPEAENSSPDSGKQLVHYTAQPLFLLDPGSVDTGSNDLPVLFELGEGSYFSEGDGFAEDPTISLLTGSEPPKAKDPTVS

O=C1CCCCCCCCCCCCCCO1
not listed: [17] | [18] | [19]
inactive: all other assays above

CCCCCCCCCCCCN
active: [14] 18.1 µM
not listed: [7] | [19]
inactive: all other assays above

Cc1cc(C2(c3cc(C)c(O)cc3C)OS(=O)(=O)c3ccccc32)c(C)cc1O
active: [9] 24.2 µM
not listed: [7] | [10]
inactive: all other assays above

[Ca+2]
not listed: [9] | [10] | [14] | [16] | [18]
inactive: all other assays above

Cc1cccc(C)c1[N+](=O)[O-]
not listed: [7] | [12] | [18] | [19]
inactive: all other assays above

S=C(S)NCCNC(=S)S
not listed: [10] | [14] | [17] | [18]
inactive: all other assays above

CN(C)C(=N)N=C(N)N
not listed: [7] | [10] | [11]
inactive: all other assays above

O=C(OCc1ccccc1)C(=O)OCc1ccccc1
not listed: [7] | [10] | [14]
inactive: all other assays above

CCC/C=C/C=O
active: [9] 11.2 µM
not listed: [7] | [11] | [15]
inactive: all other assays above

CCN(CC)c1ccc(C(=C2C=CC(=[N+](CC)CC)C=C2)c2ccc(S(=O)(=O)O)cc2S(=O)(=O)[O-])cc1
active: [9] 63.4 µM
not listed: [10] | [18]
inactive: all other assays above

O=C(O)c1cccc([N+](=O)[O-])c1
not listed: [7] | [10] | [12] | [15] | [18]
inactive: all other assays above

O=S(=O)(O)c1cccc2c(S(=O)(=O)O)cccc12
not listed: [10] | [11] | [14] | [17]
inactive: all other assays above

CC1COc2ccccc2N1C(=O)C(Cl)Cl (stereo not given)
active: [2] 100 µM | [17] 62.1 µM | [8] 26.7 µM | [9] 26.6 µM
not listed: [7] | [10] | [11] | [19]
inactive: all other assays above

COC(=O)Cc1cccc2ccccc12
active: [9] 42.8 µM
not listed: [7] | [19]
inactive: all other assays above

C=CC[N+](C)(C)CC=C
not listed: [7] | [18]
inactive: all other assays above

CC(C)c1cccc(O)c1
active: [9] 28.4 µM
not listed: [11] | [17]
inactive: all other assays above

C=CCOc1nc(OCC=C)nc(OCC=C)n1
not listed: [9] | [11] | [18]
inactive: all other assays above
